Measurements: the supplement of paper PMC6555819

Columns and labels:
Assay in all cases: PBM binding z-score (relative to random genomic background probes); higher = stronger binding; sequences stand for … in GC…GCGATTGACAGCGTAGAATGAAGG
[1] = test system: FXR:RXRa (NR concentration 270 nM, RXRa partner concentration 90 nM)
Procedure, shortened: (§1)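 Binding buffer was PBS pH 7.4 with 2% milk, 0.02% Triton X-100, 1 mM DTT, 0.2 mg/mL BSA and 0.4 mg/ml salmon testes DNA. In it, ligand-free nuclear receptor dimers were incubated 1 h on custom Agilent 4×180K protein-binding microarrays carrying double-stranded probes. Antibodies against each partner (one per run) detected binding, and z-scores were calculated against random background probes after regression normalization of scanned fluorescence.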

[2] = test system: LXRa:RXRa (NR concentration 270 nM, RXRa partner concentration 90 nM)
Procedure, shortened: as §1

[3] = test system: LXRa homodimer (NR concentration 270 nM)
Procedure, shortened: as §1

[4] = test system: LXRb:RXRa (NR concentration 270 nM, RXRa partner concentration 90 nM)
Procedure, shortened: as §1

[5] = test system: LXRb homodimer (NR concentration 270 nM)
Procedure, shortened: as §1

[6] = test system: PPARa:RXRa (NR concentration 270 nM, RXRa partner concentration 90 nM)
Procedure, shortened: as §1

[7] = test system: PPARg:RXRa (NR concentration 180 nM, RXRa partner concentration 90 nM)
Procedure, shortened: as §1

[8] = test system: PPARg:RXRa 270nM:90nM, anti-RXR (NR concentration 270 nM, RXRa partner concentration 90 nM)
Procedure, shortened: as §1

[9] = test system: PPARg:RXRa 30nM:10nM, anti-RXR (NR concentration 30 nM, RXRa partner concentration 10 nM)
Procedure, shortened: as §1

[10] = test system: PPARg:RXRa 90nM:30nM, anti-RXR (NR concentration 90 nM, RXRa partner concentration 30 nM)
Procedure, shortened: as §1

[11] = test system: PPARg:RXRa DBDmut IVT, anti-RXR (DBD mutation: RXRa K156A/R161A, NR concentration 270 nM, RXRa partner concentration 90 nM)
Procedure, shortened: as §1

[12] = test system: PPARg:RXRa IVT, anti-PPARg (NR concentration 270 nM, RXRa partner concentration 90 nM)
Procedure, shortened: as §1

[13] = test system: PPARg DBDmut:RXRa IVT, anti-PPARg (DBD mutation: PPARg1 K132A/R137A, NR concentration 270 nM, RXRa partner concentration 90 nM)
Procedure, shortened: as §1

[14] = test system: PPARg DBDmut IVT, anti-PPARg (DBD mutation: PPARg1 K132A/R137A, NR concentration 270 nM)
Procedure, shortened: as §1

[15] = test system: PPARg homodimer (NR concentration 180 nM)
Procedure, shortened: as §1

[16] = test system: PXR:RXRa (NR concentration 270 nM, RXRa partner concentration 90 nM)
Procedure, shortened: as §1

[17] = test system: PXR homodimer (NR concentration 270 nM)
Procedure, shortened: as §1

[18] = test system: RARa:RXR (NR concentration 270 nM, RXRa partner concentration 90 nM)
Procedure, shortened: as §1

[19] = test system: RARa homodimer (NR concentration 270 nM)
Procedure, shortened: as §1

[20] = test system: RARb:RXRa (NR concentration 270 nM, RXRa partner concentration 90 nM)
Procedure, shortened: as §1

ATCTCTAGGTAAATATAGTTCAGTGAATGCAAAT
PBM binding z-score [1]: 0.614 | PBM binding z-score [2]: 5.89 | PBM binding z-score [3]: 1.51 | PBM binding z-score [4]: 2.5 | PBM binding z-score [5]: 1.12 | PBM binding z-score [6]: 0.691 | PBM binding z-score [7]: 1.16 | PBM binding z-score [8]: 0.903 | PBM binding z-score [9]: 1.13 | PBM binding z-score [10]: 1.05 | PBM binding z-score [11]: 1.8 | PBM binding z-score [12]: 1.91 | PBM binding z-score [13]: 1.61 | PBM binding z-score [14]: 1.65 | PBM binding z-score [15]: 1.19 | PBM binding z-score [16]: 1.38 | PBM binding z-score [17]: 0.957 | PBM binding z-score [18]: 0.923 | PBM binding z-score [19]: 1.21 | PBM binding z-score [20]: 0.851

ATCTTTAGGTAACAAGTTCAGTGAAAGAGAGGAC
PBM binding z-score [1]: 1.21 | PBM binding z-score [2]: 1.09 | PBM binding z-score [3]: 0.889 | PBM binding z-score [4]: 1.08 | PBM binding z-score [5]: 1.44 | PBM binding z-score [6]: 1.41 | PBM binding z-score [7]: 0.762 | PBM binding z-score [8]: 1.44 | PBM binding z-score [9]: 0.49 | PBM binding z-score [10]: 0.949 | PBM binding z-score [11]: 2.13 | PBM binding z-score [12]: 1.75 | PBM binding z-score [13]: 1.64 | PBM binding z-score [14]: 1.45 | PBM binding z-score [15]: 1.33 | PBM binding z-score [16]: 1.95 | PBM binding z-score [17]: 1.87 | PBM binding z-score [18]: 1.32 | PBM binding z-score [19]: 1.15 | PBM binding z-score [20]: 1.85

TCATATAGGTAAACAGGTGCAAGTCCGTAAGTTA
PBM binding z-score [1]: 0.886 | PBM binding z-score [2]: 1 | PBM binding z-score [3]: 0.433 | PBM binding z-score [4]: 1.02 | PBM binding z-score [5]: -0.121 | PBM binding z-score [6]: 1.65 | PBM binding z-score [7]: 1.1 | PBM binding z-score [8]: 2.53 | PBM binding z-score [9]: 3.85 | PBM binding z-score [10]: 3.12 | PBM binding z-score [11]: 4.3 | PBM binding z-score [12]: 2.74 | PBM binding z-score [13]: 0.88 | PBM binding z-score [14]: 1.48 | PBM binding z-score [15]: 1.13 | PBM binding z-score [16]: 1.33 | PBM binding z-score [17]: 0.685 | PBM binding z-score [18]: 1.34 | PBM binding z-score [19]: 1.57 | PBM binding z-score [20]: 0.765

CAAACGAGGGCATGAGTTGATAGCAAATGCCGAT
PBM binding z-score [1]: 0.718 | PBM binding z-score [2]: 0.454 | PBM binding z-score [3]: -0.447 | PBM binding z-score [4]: 0.313 | PBM binding z-score [5]: -0.289 | PBM binding z-score [6]: 1.86 | PBM binding z-score [7]: 1.7 | PBM binding z-score [8]: 1.88 | PBM binding z-score [9]: 0.402 | PBM binding z-score [10]: 1.12 | PBM binding z-score [11]: 2.71 | PBM binding z-score [12]: 2.88 | PBM binding z-score [13]: 0.524 | PBM binding z-score [14]: -0.353 | PBM binding z-score [15]: 0.909 | PBM binding z-score [16]: 0.572 | PBM binding z-score [17]: -0.0239 | PBM binding z-score [18]: 0.752 | PBM binding z-score [19]: -0.274 | PBM binding z-score [20]: 2.24

GCGACTGGGGCAAAGCACGTTACCATAAGGTTGG
PBM binding z-score [1]: -0.454 | PBM binding z-score [2]: -0.482 | PBM binding z-score [3]: -0.763 | PBM binding z-score [4]: -0.305 | PBM binding z-score [5]: -0.971 | PBM binding z-score [6]: 0.875 | PBM binding z-score [7]: 1.7 | PBM binding z-score [8]: 2.21 | PBM binding z-score [9]: 0.24 | PBM binding z-score [10]: 1.62 | PBM binding z-score [11]: 4.44 | PBM binding z-score [12]: 3.18 | PBM binding z-score [13]: 0.131 | PBM binding z-score [14]: -0.127 | PBM binding z-score [15]: 0.0548 | PBM binding z-score [16]: -0.54 | PBM binding z-score [17]: -0.386 | PBM binding z-score [18]: -0.0632 | PBM binding z-score [19]: -0.156 | PBM binding z-score [20]: 0.573

ACTATTAGTTGACTTAGGGCAACGGATACGACGC
PBM binding z-score [1]: 0.165 | PBM binding z-score [2]: 0.158 | PBM binding z-score [3]: 0.172 | PBM binding z-score [4]: -0.137 | PBM binding z-score [5]: 0.447 | PBM binding z-score [6]: -0.22 | PBM binding z-score [7]: 0.94 | PBM binding z-score [8]: 0.192 | PBM binding z-score [9]: 0.24 | PBM binding z-score [10]: 0.227 | PBM binding z-score [11]: 0.00929 | PBM binding z-score [12]: 0.309 | PBM binding z-score [13]: 1.35 | PBM binding z-score [14]: 1.09 | PBM binding z-score [15]: 0.328 | PBM binding z-score [16]: 0.113 | PBM binding z-score [17]: 0.452 | PBM binding z-score [18]: 0.313 | PBM binding z-score [19]: 0.0802 | PBM binding z-score [20]: 0.718

GCTGCTAGGTCAACTGATTGTCAGCTAAAGCTCG
PBM binding z-score [1]: 4.09 | PBM binding z-score [2]: 2.79 | PBM binding z-score [3]: -0.17 | PBM binding z-score [4]: 2.06 | PBM binding z-score [5]: 0.0753 | PBM binding z-score [6]: 3.54 | PBM binding z-score [7]: 2.73 | PBM binding z-score [8]: 3.13 | PBM binding z-score [9]: 0.683 | PBM binding z-score [10]: 2.12 | PBM binding z-score [11]: 4.92 | PBM binding z-score [12]: 4.51 | PBM binding z-score [13]: -0.116 | PBM binding z-score [14]: -0.522 | PBM binding z-score [15]: 0.898 | PBM binding z-score [16]: 1.19 | PBM binding z-score [17]: -0.593 | PBM binding z-score [18]: 2.27 | PBM binding z-score [19]: -0.584 | PBM binding z-score [20]: 4.25

AATACAGAGTCACTAGGCCAGAGTAGGTACGAAT
PBM binding z-score [1]: -0.115 | PBM binding z-score [2]: -0.0616 | PBM binding z-score [3]: -0.358 | PBM binding z-score [4]: -0.555 | PBM binding z-score [5]: -0.252 | PBM binding z-score [6]: 0.626 | PBM binding z-score [7]: 1.31 | PBM binding z-score [8]: 0.617 | PBM binding z-score [9]: 0.184 | PBM binding z-score [10]: 0.718 | PBM binding z-score [11]: 0.648 | PBM binding z-score [12]: 1.74 | PBM binding z-score [13]: 1.31 | PBM binding z-score [14]: 0.135 | PBM binding z-score [15]: 0.238 | PBM binding z-score [16]: -0.343 | PBM binding z-score [17]: -0.0346 | PBM binding z-score [18]: -0.415 | PBM binding z-score [19]: 0.249 | PBM binding z-score [20]: 0.141
